Consider 8 compounds from PubChem BioAssay (Tox21).

A short description of assay [1]: qHTS RealTime-Glo MT Cell Viability Assay in HEK293 cells - 0 hour (AID 1224880). Also: top concentration of the series differs between compounds; nearly all actives have a fitted effect of over 45% in size. An outline of the steps:
(§1)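 Nonlytic bioluminescent viability monitoring. HEK293 at 600 cells/well with reagent; 5 h settle; compound transfer by pintool; plates held at 37 C and read at set time points.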
For orientation: qHTS replaces the single test concentration by a dilution series.

A short description of assay [2]: A CellTox Green Cytotoxicity Assay to monitor cytotoxicity in HEK293 cells - 32 hour (AID 1224881). Also: nearly all actives have a fitted effect of over 40% in size. An outline of the steps: (§2)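 Cytotoxicity was tracked continuously in HEK293 cells by a DNA-binding dye excluded from viable cells. Compounds were transferred in DMSO 5 h after seeding; fluorescence was recorded at intervals up to 40 h.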
Assay [3] can be described thus: A CellTox Green Cytotoxicity Assay to monitor cytotoxicity in HepG2 cells - 0 hour (AID 1224882). Also: nearly all actives have a fitted effect of over 35% in size. An outline of the steps: (§3)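 Real-time, homogeneous cytotoxicity readout: dead-cell DNA staining by CellTox Green in HepG2 monolayers, fluorescence measured at timed intervals up to 40 h of continuous compound exposure.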
The nature of assay [4]: A CellTox Green Cytotoxicity Assay to monitor cytotoxicity in HepG2 cells - 32 hour (AID 1224883). Also: nearly all actives have a fitted effect of over 50% in size. In short, it runs like this: as §3
Assay [5] in a line: A CellTox Green Cytotoxicity Assay to monitor cytotoxicity in HEK293 cells - 8 hour (AID 1224884). Also: nearly all actives have a fitted effect of over 35% in size. In short, it runs like this:
as §2

Assay [6] can be described thus: qHTS RealTime-Glo MT Cell Viability Assay in HepG2 cells - 16 hour (AID 1224885). Also: nearly all actives have a fitted effect of over 50% in size. In short, it runs like this: (§4)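 Viability was tracked continuously by NanoLuc luminescence from prosubstrate reduced by living HepG2 cells, at successive time points over 40 h of compound exposure. Cells with reagent were preincubated 5 h at 37 °C before compound addition.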
The nature of assay [7]: qHTS RealTime-Glo MT Cell Viability Assay in HEK293 cells - 24 hour (AID 1224886). Also: top concentration of the series differs between compounds; nearly all actives have a fitted effect of over 50% in size. An outline of the steps: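 Viability tracked continuously by luminescence as live cells reduce a prosubstrate for NanoLuc; HEK293 cells preincubated 5 h, compound-treated at 37 C, and read at 0, 8, 16, 24, 32 and 40 h.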
The nature of assay [8]: qHTS RealTime-Glo MT Cell Viability Assay in HEK293 cells - 8 hour (AID 1224887). Also: top concentration of the series differs between compounds; nearly all actives have a fitted effect of over 50% in size. In short, it runs like this:
as §1

Assay [9] in a line: A CellTox Green Cytotoxicity Assay to monitor cytotoxicity in HEK293 cells - 16 hour (AID 1224888). Also: nearly all actives have a fitted effect of over 35% in size. In short, it runs like this: as §2
Assay [10] can be described thus: qHTS RealTime-Glo MT Cell Viability Assay in HepG2 cells - 0 hour (AID 1224889). Also: nearly all actives have a fitted effect of over 50% in size. In short, it runs like this:
as §4

Assay [11] can be described thus: A CellTox Green Cytotoxicity Assay to monitor cytotoxicity in HepG2 cells - 8 hour (AID 1224890). Also: nearly all actives have a fitted effect of over 45% in size. An outline of the steps:
as §3

Assay [12] can be described thus: qHTS assay to identify small molecule antagonists of the estrogen receptor alpha (ER-alpha) signaling pathway using the BG1 cell line in the presence of 0.1 nM 17-beta-estradiol - cell viability counter screen (AID 1259241). Also: nearly all actives have a fitted effect of over 40% in size. Also: potency is read from the fitted curve at half-maximal effect. An outline of the steps: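 The cell line endogenously expresses full-length ER-alpha and carries four EREs driving luciferase. Cells are cultured 5 days hormone-free, treated 22 hr with compounds and 0.1 nM estradiol, then viability is read by fluorescence.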

A short description of assay [13]: qHTS assay to identify small molecule antagonists of the androgen receptor (AR) signaling pathway using the MDA cell line in the presence of 0.5 nM R1881 - cell viability counter screen (AID 1259242). Also: nearly all actives have a fitted effect of over 45% in size. Also: potency is read from the fitted curve at half-maximal effect. An outline of the steps: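 Cytotoxicity toward MDA-kb2 cells is measured by CellTiter-Fluor live-cell protease fluorescence after 16 hr compound exposure at 37C in the presence of 0.5 nM R1881 stimulator.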

Assay [14] addresses Estrogen receptor (Homo sapiens) (UniProt P03372). The assay is described as follows: qHTS assay to identify small molecule antagonists of the estrogen receptor alpha (ER-alpha) signaling pathway using the BG1 cell line in the presence of 0.1 nM 17-beta-estradiol (AID 1259244). Also: nearly all actives have a fitted effect of over 50% in size. Also: potency is read from the fitted curve at half-maximal effect. In short, it runs like this: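 After 5 days in hormone-depleted medium (charcoal-stripped serum, no phenol red), VM7Luc4E2 cells were seeded, incubated 24 h, then co-treated with compound and 0.1 nM (final) estradiol for 22 h before luminescence detection.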

The nature of assay [15]: qHTS assay to identify small molecule HDAC inhibitors (AID 1259364). Also: nearly all actives have a fitted effect of over 45% in size. Also: potency is read from the fitted curve at half-maximal effect. As to activity change, negative = inhibition: top concentration of the series differs between compounds. In short, it runs like this: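 Homogeneous cell-based luminescent assay of endogenous class I/II HDAC activity; HCT-116 cells, 2 h compound exposure, 30 min HDAC-Glo development at RT.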
Assay [16] is described as follows: qHTS assay to identify small molecule agonists of the sonic hedgehog signaling (Shh) pathway - cell viability counter screen (AID 1259366). Also: nearly all actives have a fitted effect of over 50% in size. Also: potency is read from the fitted curve at half-maximal effect. An outline of the steps: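 Viability measured fluorometrically (CellTiter-Fluor, 1hr, 37C) in 3T3 Gli1-Luc reporter cells after 23hr compound exposure within a 24hr incubation at 37C/5% CO2.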
Assay [17] in a line: qHTS assay to identify small molecule antagonists of the sonic hedgehog signaling (Shh) pathway - cell viability counter screen (AID 1259367). Also: nearly all actives have a fitted effect of over 55% in size. Also: potency is read from the fitted curve at half-maximal effect. An outline of the steps:
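After a 4 hr settling period, 3T3 Gli1-Luc cells were treated with DMSO-dissolved chemicals and conditioned medium, kept 24 hr at 37C in 5% CO2, and assayed for viability by CellTiter-Fluor fluorescence following 1 hr reagent incubation.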

Assay [18] in a line: qHTS assay to identify small molecule HDAC inhibitors - cell viability counter screen (AID 1259365). Also: nearly all actives have a fitted effect of over 50% in size. Also: potency is read from the fitted curve at half-maximal effect. As to activity change, negative = cytotoxicity: series mostly up to about 92 µM. In short, it runs like this: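 Viability readout: CellTiter-Glo luminescence. Wild-type HCT-116 cells, 2hr compound treatment following overnight attachment at 37 C.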
Assay [19] has as its target Androgen receptor (Homo sapiens) (UniProt P10275). The assay is described as follows: qHTS assay to identify small molecule antagonists of the androgen receptor (AR) signaling pathway using the MDA cell line in the presence of 0.5 nM R1881 (AID 1259243). Also: nearly all actives have a fitted effect of over 50% in size. Also: potency is read from the fitted curve at half-maximal effect. An outline of the steps: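 Steps: seed MDA-kb2 cells, incubate 5 hr at 37C; pin-transfer compounds in DMSO; add R1881 to 0.5 nM final; incubate 16 hr; add ONE-Glo, wait 30 min at room temperature; read luminescence.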

Molecules are shown by their SMILES. Values without a mark were called inactive. Results filed as inconclusive are left out. The source made the active and inactive calls. Calls follow the shape of the dose curve; as a rule, active = well fitted curve in the direction sought with a large enough effect in the repeat runs; inconclusive = weak or mixed curves; inactive = no such curve, though single readings can be large; an effect the other way counts as inactive or inconclusive.
% is scaled to controls: 0 for no effect and ±100 for the full control effect.

Chain of Estrogen receptor (Homo sapiens) (P03372 whole entry, looked up): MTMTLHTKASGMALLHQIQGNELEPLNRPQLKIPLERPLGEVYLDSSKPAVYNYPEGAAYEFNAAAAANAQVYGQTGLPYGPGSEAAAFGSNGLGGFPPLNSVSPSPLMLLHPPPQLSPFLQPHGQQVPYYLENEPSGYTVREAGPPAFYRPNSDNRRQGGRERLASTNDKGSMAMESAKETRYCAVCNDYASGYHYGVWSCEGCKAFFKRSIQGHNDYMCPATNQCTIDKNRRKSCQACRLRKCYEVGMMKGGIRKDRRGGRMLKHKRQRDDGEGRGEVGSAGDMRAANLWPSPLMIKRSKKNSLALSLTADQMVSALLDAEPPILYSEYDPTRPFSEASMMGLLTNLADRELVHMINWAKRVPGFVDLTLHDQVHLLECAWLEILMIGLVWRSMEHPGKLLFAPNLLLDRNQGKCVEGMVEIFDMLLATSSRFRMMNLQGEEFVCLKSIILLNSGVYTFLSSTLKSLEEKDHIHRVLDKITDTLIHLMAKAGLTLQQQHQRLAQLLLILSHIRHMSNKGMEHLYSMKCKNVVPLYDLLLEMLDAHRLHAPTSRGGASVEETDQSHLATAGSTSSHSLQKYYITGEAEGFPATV
Chain of Androgen receptor (Homo sapiens) (P10275 whole entry, looked up): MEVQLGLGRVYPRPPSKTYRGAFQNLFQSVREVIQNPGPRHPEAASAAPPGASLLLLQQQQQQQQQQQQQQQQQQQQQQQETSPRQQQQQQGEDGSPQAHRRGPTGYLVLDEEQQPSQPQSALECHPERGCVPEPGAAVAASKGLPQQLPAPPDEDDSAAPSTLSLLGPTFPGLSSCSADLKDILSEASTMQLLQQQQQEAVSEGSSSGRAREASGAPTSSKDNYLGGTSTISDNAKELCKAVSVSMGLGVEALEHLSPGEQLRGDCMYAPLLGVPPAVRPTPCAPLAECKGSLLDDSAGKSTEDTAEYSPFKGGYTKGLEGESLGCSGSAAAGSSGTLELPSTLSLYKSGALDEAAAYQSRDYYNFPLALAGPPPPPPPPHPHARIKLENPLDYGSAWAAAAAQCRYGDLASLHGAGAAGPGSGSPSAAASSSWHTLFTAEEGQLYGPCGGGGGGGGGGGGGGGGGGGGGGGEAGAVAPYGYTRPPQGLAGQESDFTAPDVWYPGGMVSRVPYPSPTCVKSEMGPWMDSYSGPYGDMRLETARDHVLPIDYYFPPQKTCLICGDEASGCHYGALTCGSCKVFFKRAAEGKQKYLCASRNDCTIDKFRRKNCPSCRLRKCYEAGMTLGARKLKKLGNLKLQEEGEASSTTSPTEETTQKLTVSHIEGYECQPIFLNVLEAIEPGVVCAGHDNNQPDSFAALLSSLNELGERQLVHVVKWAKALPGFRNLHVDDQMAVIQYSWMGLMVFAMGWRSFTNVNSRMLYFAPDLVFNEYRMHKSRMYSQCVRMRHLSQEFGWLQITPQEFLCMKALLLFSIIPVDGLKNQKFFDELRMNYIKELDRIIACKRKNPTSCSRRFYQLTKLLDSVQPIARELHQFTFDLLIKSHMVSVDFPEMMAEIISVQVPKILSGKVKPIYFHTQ

Take `CC(=O)OC(C)C[N+](C)(C)C` (configuration not stated): the Potency result in assay [1], in assay [2], in assay [3], in assay [4], in assay [5] and in [6] was “inactive” throughout. For the same compound, the Potency result in assay [7], in assay [8], in assay [9], in [10], in assay [11] and in assay [12] was “inactive” throughout. The Potency result in [13], in assay [14], in [15], in assay [16] and in [17] was “inactive” throughout.
Take `c1ccc2sc(SSc3nc4ccccc4s3)nc2c1`: the activity change, negative = cytotoxicity in assay [1] is -1.35% [at 15.8 µM]; in [7] it was 4.46% [at 15.8 µM]; in assay [8], 0.0342% [at 15.8 µM]; in [10], 0.525% [at 15.8 µM]; in [12], 8.69% [at 19 µM]; in assay [18] it was 0.0537% [at 19 µM]. Also, the cytotoxicity increase in assay [2] was 13.3% [at 15.8 µM]; in [4], 4.1% [at 15.8 µM]; in [5], 3.51% [at 15.8 µM]; in [11] it was 0.594% [at 15.8 µM]. Also, the cytotoxicity in [3] is 0.139% [at 15.8 µM]. The activity change, negative = cytotoxic in [6] was 5.08% [at 15.8 µM]. The activity change in assay [9] was 10.5% [at 15.8 µM, active compounds read high]. In addition, the values for the viability change, negative = cytotoxic in assay [13], in [16] and in assay [17] were 8.85% [at 19 µM], 21.7% [at 19 µM] and 7.43% [at 19 µM], respectively. Besides, the activity change, negative = inhibition in [14] was 1.45% [at 19 µM]; in assay [15], -21.4% [at 19 µM].
As for `O=C(c1ccccc1)c1ccc(O)cc1`, the Potency result in assay [1], in assay [2], in [3], in [4], in assay [5] and in assay [6] was “inactive” throughout. Besides, the Potency result in assay [7], in assay [8], in [9], in assay [10], in assay [11] and in [12] was “inactive” throughout. The Potency entry in assay [13], in assay [15], in [18] and in assay [16] was “inactive” throughout. The Potency in assay [19] was 24.6 µM (active); in assay [17], 49.1 µM (active).
Take `CCN(Cc1cccc(S(=O)(=O)O)c1)c1ccc(C(=C2C=CC(=[N+](CC)Cc3cccc(S(=O)(=O)O)c3)C=C2)c2ccc(O)cc2S(=O)(=O)[O-])cc1`: the Potency result in assay [1], in assay [2], in assay [3], in assay [4], in assay [5] and in assay [6] was “inactive” in each case. Moreover, the Potency result in assay [7], in assay [8], in [9], in assay [10] and in assay [11] was “inactive” in each case. The Potency in [12] is 16.6 µM (active); in assay [13] it was 18.6 µM (active); in [14], 16.6 µM (active); in assay [15], 3.71 µM (active); in assay [18], 9.32 µM (active); in [16], 16.6 µM (active). The Potency in assay [17] was 16.6 µM (active).
Regarding `CCN(CC)CC(=O)Nc1c(C)cccc1C(=O)OC`, the Potency entry in assay [1], in [2], in assay [3], in assay [4], in assay [5] and in assay [6] was “inactive” each time. In addition, the Potency entry in assay [7], in assay [8], in assay [9], in [10], in [11] and in assay [12] was “inactive” in each case. Also, the Potency result in assay [13], in [14], in assay [15], in assay [18], in assay [16] and in [17] was “inactive” in each case.
Regarding `CCc1ccc(C)cc1`, the Potency entry in [1], in assay [2], in assay [3], in assay [4], in assay [5] and in [6] was “inactive” in each case. In addition, the Potency result in assay [7], in assay [8], in assay [9], in assay [10], in [11] and in assay [12] was “inactive” each time. Besides, the Potency result in [13], in assay [19], in assay [15], in assay [18], in assay [16] and in [17] was “inactive” in each case.
As for `CCCCCCCCCCCCCCCC(=O)OCC`, the Potency entry in assay [1], in [2], in [3], in [4], in assay [5] and in assay [6] was “inactive” in each case. For the same compound, the Potency result in assay [7], in [8], in assay [9], in [10], in [11] and in assay [12] was “inactive” each time. Also, the Potency entry in [13], in assay [14], in assay [15], in [16] and in assay [17] was “inactive” throughout.
For `CC(C)N(C)C`, the Potency result in assay [1], in assay [2], in assay [3], in [4], in [5] and in assay [6] was “inactive” each time. Also, the Potency result in assay [7], in [8], in [9], in [10], in assay [11] and in assay [12] was “inactive” in each case. For the same compound, the Potency result in assay [13], in assay [14], in [15], in assay [18], in assay [16] and in assay [17] was “inactive” in each case.
